Source: PubChem BioAssay (NCATS)
Inconclusive results are not listed. Unmarked numbers belong to inactive results. Calls of active or inactive are those of the source. The call rests on the fitted dose curve; in most records, active means well fitted inhibition curve with a large enough effect; inconclusive means small, poorly fitted or top-dose-only effect; inactive means no such curve, though single readings can be large or run the other way.

test: Primary qHTS for inhibitors of nuclear receptor binding SET domain protein 2 (NSD2) in an RCH-ACV wild type WT cells (2C) (AID 1645877); conditions: RCH-ACV (leukaemia line) NSD2 WT (2C) viability, CellTiter-Glo, 72 h; series mostly up to 44.9 µM; activity change, negative = cell killing: at the top concentration; further: nearly all actives have a fitted effect of over 70% in size
On the % scale 0 is the no-effect control and ±100 the full control effect; potency means the concentration at half of the fitted maximal effect.

Row | Structure (SMILES) | activity change, negative = cell killing | outcome | Potency
1 | CC(NC(=O)CCc1nc2ccccc2c(=O)[nH]1)c1ccccc1 (stereo not given) | -13.9% | – | –
2 | C=C1CCC2C(C)(C(=O)O)CCCC2(C)C1CCC(C)CC(=O)O (stereo not given) | -24.9% | – | –
3 | C=C1CCC2C(C)(C(=O)O)CCCC2(C)C1CC/C(=C\CO)CO (stereo not given) | – | inactive | –
4 | CC(C)=CC/C=C(\C)[C@H]1CC[C@]2(C)[C@@H]1[C@H](O)C[C@@H]1[C@@]3(C)CC[C@H](O)C(C)(C)[C@@H]3[C@@H](O[C@@H]3O[C@H](CO)[C@@H](O)[C@H](O)[C@H]3O)C[C@]12C | -26.4% | – | –
5 | CC1(C(=O)O)CCCC2(C)C3=CCC4CC3(CCC12)CC4CO (stereo not given) | -22.6% | – | –
6 | CC1CC(=O)C2=C(CCC3(O)C(O)c4c(O)cccc4C(=O)C23O)C1 (stereo not given) | -10.8% | – | –
7 | CC1OC2OC(=O)C3(C)CC4=C(CO)C5=C(CC(=O)C4(C)C(C1=O)C23)C(C)(C)OC(=O)C5 (stereo not given) | -4.25% [at 17.3 µM] | – | –
8 | C(#Cc1nc2ncccc2nc1OCCN1CCCC1)c1ccccc1 | – | – | 2300 nM (active)
9 | COC(=O)c1ccc(OC(CO)C(O)c2ccc(O)c(OC)c2)c(OC)c1 (stereo not given) | -25.1% | – | –
10 | CC1CCCCN1S(=O)(=O)c1ccc(N2CCCC2=O)cc1 (stereo not given) | -16.7% | – | –
